Assay outcomes deposited in PubChem by several laboratories.
GC-B act – GC-B (human) receptor activation | P20594 | HEK293-GC-B cells, CNP EC30, cGMP TR-FRET; 0% at EC30 CNP, 100% saturating CNP | activation, % at 10 µM | 370,000 compounds, 0.11% hits;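 active means activation at 10 µM reaching about 35% in either raw or pattern-adjusted values, limit read from the data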
Neddylation inh – inhibitors of human cullin neddylation. TR-FRET cullin neddylation, biochemical. inhibition, % at 25 µM. 360,000 compounds, 0.58% hits. AID 651699; in the data active means inhibition above about 36%
TLR9-MyD88 inh – TLR9-MyD88 interaction inhibition | Q9NR96+Q99836 | CHO BLA complementation TLR9-MyD88, CCF4 FRET ratio | inhibition, % at 4.98 µM | 340,000 compounds, 0.21% hits;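 active means inhibition above the mean over all tested compounds plus 3 SD, cut at about 21% in these data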;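 further: 0% = DMSO only wells and 100% = clavulanate BLA inhibitor control wells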
NOD2 RIPK2 PPI – inhibitors of human NOD2-RIPK2 interaction | CHO BLA complementation NOD2-RIPK2, CCF4 ratio | O43353 | 360,000 compounds, 0.38% hits | inhibition, % at 4.98 µM; in the data active means inhibition above about 21%;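 further: 0% = vehicle only and 100% = reference blocker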
GC-A act – GC-A (human) enzyme activation. HEK293 GC-A cells, cGMP TR-FRET, EC30 ANP; 0% at EC30 ANP, 100% saturating ANP. P16066. activation, % at 10 µM. AID 1671463. 370,000 compounds, 0.14% hits; in the data active means activation above about 40%
TLR4 MyD88 comp – TLR4-MyD88 interaction inhibition in cells. HeLa CL3-4 TLR4/MyD88 BLA complementation, FRET ratio. AID 861. inhibition, % at 8.4 µM. O00206+Q99836. 200,000 compounds, 0.18% hits; in the data active means inhibition above about 25%;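 further: 0% = vehicle and 100% = reference inhibitor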
* marks the source's active call; other numbers are inactive results; / = no result shown. The list is not random: actives were taken first. Their share in the collection is about 1.2%.

SMILES	GC-B act	Neddylation inh	TLR9-MyD88 inh	NOD2 RIPK2 PPI	GC-A act	TLR4 MyD88 comp
CCCCCn1c2c(c(=N)c3ccccc31)CCC2	0	-1	-4	-13	12	/
Cc1ccc(S(=O)(=O)Oc2ccccc2/C=N/N=C(N)N)cc1	-1	0	-4	-6	-3	-2
O=C1c2cccc3cccc(c23)C(=O)N1Cc1cccnc1	-2	27	9	-6	5	/
CC1=C(C(=O)N2CCOCC2)C(c2ccc(-c3ccccc3)cc2)NC(=S)N1 (configuration not stated)	70*	-6	-4	1	79*	-4
CCN1CCN(C(=O)c2cnn3c(C(F)F)cc(-c4ccc(C)cc4)nc23)CC1	9	48*	6	7	3	9
C=CCN(Cc1ccc(OC)cc1OC)C(C#CCCCC)c1ccccc1 (configuration not stated)	-7	/	/	/	-2	/
Cc1occc1C(=O)N/N=C/c1ccc(N(C)C)cc1	-4	39*	6	-10	-8	/
C=C(CN(C)C)C(=O)c1cc(C)ccc1C	3	1	0	45*	14	/
CCOC(=O)CSc1nnc(-c2ccccc2)o1	1	-3	3	0	-1	22
COc1ccc(C(C[N+](=O)[O-])c2c(-c3ccccc3)cc3ccccn23)cc1OC (configuration not stated)	-7	-6	-58	1	-17	-5
Cn1cccc1C1C=C(c2ccc(C(C)(C)C)cc2)Nc2ncnn21 (configuration not stated)	9	/	1	3	3	/
c1csc(CNc2ncnc3ccc(-c4ccc5c(c4)OCCO5)cc23)c1	-1	36*	-3	-4	2	/
O=C(Nc1nc2ccccc2s1)c1cccc(N2C(=O)CCC2=O)c1	0	35	-3	-4	44*	/
COc1ccc(/C=C\C(=O)O[C@@H]2C(O)C(O[C@@H]3OC(C)[C@H](O[C@@H]4OCC(O[C@H]5O[C@H](CO)[C@@H](O)C(O)C5O)C(O)C4O)C(O)C3O)[C@H](OC(=O)[C@]34CCC(C)(C)C[C@@H]3C3=CCC5[C@@]6(C)CC(O)C(O[C@@H]7OC(CO)C(O)[C@H](O)[C@H]7O)[C@@](C)(C(=O)O)C6CC[C@@]5(C)[C@]3(CO)CC4)O[C@H]2C)cc1 (some centres not stated)	/	-15	24*	13	/	/
Nc1ncnc2c1ncn2[C@@H]1O[C@H](COP(=O)(O)OP(=O)(O)OP(=O)(O)O)[C@@H](O)[C@H]1O	2	80*	9	-16	0	/
COc1ccc(-c2cc(C(=O)N3CCCCCC3)c3ccccc3n2)c(OC)c1	7	42*	-9	-2	2	/
CC(=O)C1=NN(c2ccccc2)C(c2cccs2)N1c1ccc(N(C)C)cc1 (configuration not stated)	4	-10	-3	-4	-13	-10
Cn1cc(/C=N/Nc2ccccc2)c2ccccc21	0	27	-1	5	2	1
Cc1sc(NC(=O)c2cccc(N3C(=O)CCC3=O)c2)nc1-c1ccccc1	-7	33	3	1	77*	/
CC(C)(C)OC(=O)N1CCC2CCN(S(=O)(=O)c3ccccc3)CC21 (configuration not stated)	2	/	/	/	-1	/
Cc1ccc(S(=O)(=O)/C(C#N)=C/c2c[nH]c3ccccc23)cc1	11	-4	3	13	3	-7
Cc1ccc(OCCCOc2ccc(Cl)cc2Cl)c([N+](=O)[O-])n1	-8	/	/	/	21	/
CC(=O)Nc1ccc(Nc2c3c4c(cccc4n(C)c2=O)C(=O)c2ccccc2-3)cc1	38*	-56	-5	-9	28	-4
COC(=O)c1ccc2nc(-c3ccc(F)cc3)c(Cc3cccc(F)c3)n2c1	39*	/	/	-5	28	/
Cc1cccc2nc3ccccc3cc12	-4	39*	0	3	-1	/
SMILES	GC-B act	Neddylation inh	TLR9-MyD88 inh	NOD2 RIPK2 PPI	GC-A act	TLR4 MyD88 comp
COc1cc(C(=O)NC2CCN(C)CC2)ccc1Nc1ncc2c(n1)N(Cc1ccccc1)CCC(=O)N2C	38*	24	-1	-5	33	/
COc1ccc(-n2c(SCC(=O)Nc3ccc(S(=O)(=O)Nc4nccs4)cc3)nnc2-c2cccs2)cc1	-2	/	/	/	-2	/
COC1=C[C@H](C(=O)NCc2ccccn2)[C@@]2(C)Cc3ccccc3[C@H]2CC1=O	8	/	/	/	3	/
COC(=O)c1cc(NCc2ccccc2F)ccc1N1CCOCC1	1	32	3	-6	-2	1
CCOC(=O)Cc1cc(=O)n2[nH]c(C)c(-c3ccccc3)c2n1	43*	/	10	-6	36	-7
C=CC[C@H](CC(=O)N(CCO)Cc1ccccc1)C(=O)NC[C@H](OC(=O)[C@@H](CC=C)CC(=O)OC(C)(C)C)c1ccccc1	-9	-24	5	0	-8	/
O=C(O)c1ccccc1C(=O)Nc1ccccc1	0	-4	-4	1	5	13
O=C(N/N=C/c1cccc(F)c1)c1cc(-c2ccco2)nc2ccccc12	-3	40*	1	1	-3	2
Cc1ccc(C(=O)CCS(=O)(=O)c2ccc(F)cc2)cc1	-6	-4	-13	11	52*	/
COc1cccc(C(=O)N2CCN(c3ccc(N4CCOCC4)nn3)CC2)c1	1	61*	-4	-9	2	/
NC(=O)N/N=C/c1ccc(-c2ccc([N+](=O)[O-])cc2)o1	-8	-52	-1	9	1	/
CN(C)c1ccc(-c2nc3ccccc3c(=O)[nH]2)cc1	-5	42*	-5	-4	-4	/
COC(=O)C[C@@H]1CC[C@H]2[C@@H](COc3ccc(NC(=O)c4cc(C)on4)cc3C(=O)N2C)O1	1	/	/	/	3	/
CCCc1nn(C)c2c(=O)[nH]c(-c3cc(S(=O)(=O)N(CCO)CCO)ccc3OCC)nc12	56*	7	-5	-11	50*	/
Cc1c(CN2CCN(c3ncc(Cc4ccccc4)cn3)CC2)c(=O)n(-c2ccccc2)n1C	8	/	/	/	3	/
O=C1NC(Cc2ccc(O)cc2)c2nc3cc(F)c(F)cc3c(=O)n2-c2cc3ccccc3cc21 (configuration not stated)	38*	-17	-9	-4	-1	/
COC(=O)c1cc2c(c3c4cc(C)ccc4n(S(=O)(=O)c4ccc(C)cc4)c13)C(=O)N(Cc1ccccc1)C2	7	/	/	/	-1	/
CC(=O)c1csc(-c2cccc(-c3nc4ccc(Cl)cn4c3NC3CCCCC3)c2)c1	56*	25	-2	3	51*	/
Cc1c([N+](=O)[O-])cc(N2C(=O)C=CC2=O)cc1[N+](=O)[O-]	/	-2	-11	-5	/	/
O=[N+]([O-])c1ncccc1OCCOc1ccc(Cl)cc1Cl	1	/	/	/	47*	/
CN1C2=N[C@H](c3ccccc3Br)CC(=O)N2/C(=C\c2ccccc2)[C@@H]1c1ccccc1	-27	/	/	/	-29	/
Cn1c(=O)oc2cc(S(=O)(=O)N3CCN(c4cccc(C(F)(F)F)c4)CC3)ccc21	2	/	/	/	-3	/
